WRN helicase inh-1: inhibitors of human WRN helicase; Q14191; WRN helicase unwinding, fluorescent forked duplex, kinetic; Potency, µM (series often up to 114 µM), actives largely listed as inhibitors; 360,000 tested, 0.46% active; AID 651768; also: nearly all actives have a fitted effect of over 55% in size
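Primary qHTS, 1536-well format. 20 nM WRN + compound, 15 min RT; start with 100 nM forked fluorophore/quencher duplex, 2 mM ATP (final); kinetic read ex 525/em 598 nm.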
Pol iota inh: DNA polymerase iota (human) inhibition | Q9UNA4 | Pol iota fluorescent replication assay, 10 min | Potency, µM (titrated, usually from 115 µM), usual class: inhibitors | 390,000 tested, 1% active | AID 588590
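Pol iota at 10 nM preincubated 15 min with compounds at room temperature; reaction started with fluorescent substrate, 50 nM final. Fluorescence read kinetically at 0 and 10 min; buffer-only wells as negative control.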
POLB inh: DNA polymerase beta (human) inhibition. P06746. Pol beta primer extension/strand displacement, fluorescence kinetic. Potency, µM (top dose mostly 114 µM), hits mostly inhibitors. 340,000 tested, 1.3% active
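Human Pol beta at 10 nM; strand-displacement substrate 50 nM final. Compound exposure 15 min at room temperature before start, reaction 10 min at room temperature.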
Pol kappa inh-1: blocks human DNA polymerase kappa activity; purified Pol kappa, fluorescent DNA synthesis assay, 10 min; Potency, µM (highest dose often 107 µM), usual class: inhibitors; 400,000 tested, 0.53% active
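First, compounds were pin-transferred onto 10 nM Pol kappa. After 15 min at room temperature, substrate was added to 50 nM final. Fluorescence was then measured kinetically at 0 and 10 min.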
Pol eta inh-1: DNA polymerase eta (human) inhibition; Q9Y253; 390,000 tested, 1.2% active; AID 588591; recombinant Pol eta, fluorescent DNA replication assay; Potency, µM (doses to about 114 µM), actives largely listed as inhibitors
Target sequence (Q9Y253 whole entry, looked up): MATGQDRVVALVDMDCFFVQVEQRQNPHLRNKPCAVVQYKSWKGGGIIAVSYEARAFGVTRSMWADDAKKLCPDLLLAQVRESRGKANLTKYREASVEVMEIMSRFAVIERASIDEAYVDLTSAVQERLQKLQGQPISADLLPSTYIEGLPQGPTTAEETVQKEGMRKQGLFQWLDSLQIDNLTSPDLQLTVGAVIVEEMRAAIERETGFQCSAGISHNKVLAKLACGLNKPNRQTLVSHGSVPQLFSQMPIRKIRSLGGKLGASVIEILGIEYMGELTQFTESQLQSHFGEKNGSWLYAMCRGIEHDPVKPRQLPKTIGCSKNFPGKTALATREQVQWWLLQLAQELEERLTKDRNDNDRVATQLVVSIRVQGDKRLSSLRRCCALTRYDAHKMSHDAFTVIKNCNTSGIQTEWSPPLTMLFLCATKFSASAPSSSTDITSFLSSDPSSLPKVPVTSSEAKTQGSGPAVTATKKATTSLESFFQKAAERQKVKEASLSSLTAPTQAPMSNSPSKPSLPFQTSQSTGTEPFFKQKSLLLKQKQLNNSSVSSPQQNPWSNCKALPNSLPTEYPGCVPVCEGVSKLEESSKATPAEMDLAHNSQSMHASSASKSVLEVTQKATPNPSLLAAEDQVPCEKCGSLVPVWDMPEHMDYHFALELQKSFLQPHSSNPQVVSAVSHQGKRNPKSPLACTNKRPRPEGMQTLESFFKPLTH
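Pol eta at 10 nM preincubated with compounds 15 min at room temperature; reaction started with fluorescent substrate (50 nM final) and read kinetically at 0 and 10 min.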
PI5P4K alpha inh: PI5P4K alpha (human) kinase inhibition | PI5P4Kalpha enzyme, ADP-Glo luminescence, 60 min; hits give low values | max response, % | 330,000 tested, 1.2% active; active = max response of -50% or lower; inconclusive = between -30% and -50%; inactive = -30% or higher; also: value at the top dose of about 77 µM
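PI5P4Kalpha ADP-Glo assay; 5 microM ATP final; 60 min RT reaction; HEPES pH 7.4/EGTA/CHAPS, 5% DMSO; controls lacking substrate or enzyme; luminescent end-point.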
TbPGK inh: TbPGK inhibition, hit validation; shares compounds with Pol kappa inh-1; TbPGK coupled GAPDH assay, Kinase-Glo luminescence; Potency, µM (series often up to 57.5 µM), hits mostly inhibitors; 500 tested, 79% active; also: nearly all actives have a fitted effect of over 65% in size
POLI cherry-pick: Inhibitors of human DNA polymerase iota, confirmation. shares compounds with Pol kappa inh-1. 1,500 tested, 77% active. Pol iota primer extension, TAMRA/BHQ fluorescence. Potency, µM, hits mostly inhibitors. AID 720496
Pol kappa inh-2: Pol kappa (human) inhibition, cherry-pick confirmation | AID 720501 | shares compounds with Pol eta inh-1 | purified Pol-kappa, fluorescent strand-displacement substrate | 920 tested, 76% active | Potency, µM, actives largely listed as inhibitors
Pol eta inh-2: confirmation of human DNA polymerase eta inhibitors; shares compounds with Pol eta inh-1; Pol eta primer extension, TAMRA/BHQ fluorescence, 10 min; Potency, µM, usual class: inhibitors; 2,600 tested, 64% active; AID 720502
WRN helicase inh-2: confirmation of human WRN helicase inhibitors; shares compounds with WRN helicase inh-1; WRN helicase DNA unwinding, fluorescence kinetic; Potency, µM (highest dose often 57.1 µM), most hits filed as inhibitors; 610 tested, 63% active; AID 720497; also: nearly all actives have a fitted effect of over 65% in size
TO displacement: binds DNA, flagged in WRN inhibitor counterscreen | shares compounds with WRN helicase inh-1 | thiazole orange DNA binding displacement, fluorescence | Potency, µM (titrated, usually from 57.1 µM), actives largely listed as inhibitors | 610 tested, 10% active;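 also: drop in dye fluorescence marks compound binding to DNA; nearly all actives have a fitted effect of over 60% in size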
BLM counter: counter-screen for WRN helicase inhibitors: human BLM helicase inhibition. shares compounds with WRN helicase inh-1. Recombinant BLM helicase DNA unwinding, red fluorescence. Potency, µM (top dose mostly 57.1 µM), hits mostly inhibitors. 610 tested, 60% active; also: nearly all actives have a fitted effect of over 60% in size
A number is an active result; – = inactive; ? = inconclusive; · = no result given; ! = not confirmed by another sample; [ ] = another dose, or the depositor's remark. Most compounds without a hit are left out; they make up all but 2.8% or so of the library. Unless noted, calls follow the shape of the dose curve; as a rule, active = well fitted curve in the direction sought with a large enough effect; inconclusive = small, poorly fitted or top-dose-only effect, or another doubt; inactive = no such curve, though single readings can be large; an effect the other way counts as inactive or inconclusive.

SMILES	WRN helicase inh-1	Pol iota inh	POLB inh	Pol kappa inh-1	Pol eta inh-1	PI5P4K alpha inh	TbPGK inh	POLI cherry-pick	Pol kappa inh-2	Pol eta inh-2	WRN helicase inh-2	TO displacement	BLM counter
O=C1Nc2c(Cl)cc(Cl)cc2C1=O	–[11.6 µM]	?	·	?	?	–	·	·	·	?	·	·	·
O=C1CC(c2ccc(O)c(O)c2)Oc2c1ccc(O)c2O (stereo unspecified)	3.2µM	1.6µM	0.4µM	1.8µM	0.79µM	-86	0.92µM	3.4	·	3.4	1.1µM	?	0.96µM
COc1ccc(C2Nc3ccccc3C(=O)N2Cc2ccco2)cc1COc1ccc(N)cc1 (stereo unspecified)	·	·	·	·	·	·	·	75	·	85	11µM	?	3µM
COc1ccc(NC(=O)Nc2ccc3nc([C@@H]4O[C@H](CO)[C@@H](O)[C@H](O)[C@H]4O)[nH]c3c2)cc1OC1CCCC1	–	·	·	·	·	–	·	·	·	·	·	·	·
O=C(COc1ccc(Br)cc1)N1CCN(c2ncccn2)CC1	–	–	·	–	–	–	·	·	·	·	·	·	·
Oc1cccc(/C=N/NC(=S)Nc2cccnc2)c1O	?	7.9µM	16µM	?	20µM	-66	·	38	·	85	·	·	·
C/C(C/C(C)=C1/SC(=S)NC1=O)=C1\SC(=S)NC1=O	28µM	3.5µM	16µM	20µM	3.5µM	-105	·	30	·	6	3.8µM	–	?
O=C(CSc1nc2ccccc2n1CCc1ccccc1)c1ccc(O)c(O)c1	7.9µM	2.8µM	0.5µM	?	3.2µM	-89	1.5µM	3	·	3	6.8µM	17µM	1.5µM
Oc1ccc(/C=N/N=C/c2ccc(O)c(O)c2)cc1O	0.75µM	1.3µM	0.45µM	0.89µM	0.71µM	–	1.3µM	6.7	4.7	4.3	0.61µM	–	1.1µM
OC[C@@H]1CN(Cc2ccc(-c3ccccc3)cc2)C[C@H](n2cnc3c(NCc4ccncc4)ncnc32)O1	–	·	·	·	·	–	·	·	·	·	·	·	·
COc1cc(/C=C2\SC(=O)N(CC(=O)Nc3cccc(C)c3)C2=O)cc([N+](=O)[O-])c1O	?	?	–	–	22µM	-92	?	75	·	48	·	·	·
O=C(O)CCCCCn1c(SCC(=O)Nc2ccc(F)cc2)nc2ccsc2c1=O	–	–	–	–	–	–	·	·	·	·	·	·	·
COc1cc(/C=C2\CC/C(=C\c3cc(OC)c(O)c(OC)c3)C2=O)cc(OC)c1O	11µM	2.8µM	4.5µM	10µM	1.8µM	?	·	27	·	9.5	3.4µM	6.1µM	5.4µM
O=C(O)C(c1ccccc1)N1C(=O)/C(=C\c2ccc(-c3ccc(Br)cc3)o2)SC1=S (stereo unspecified)	?	11µM	?	?	?	?	·	42	·	27	·	·	·
CC(C)(C)C1CCc2oc3ccc(NS(=O)(=O)c4ccc(C(=O)O)cc4)cc3c2C1 (stereo unspecified)	·	?	?	?	?	·	·	·	?	·	·	·	·
CC(=O)Nc1cccc2cc(S(=O)(=O)O)ccc12	–	·	·	·	·	–	·	·	·	·	·	·	·
O=C(COc1ccccc1C(=O)N/N=C\c1ccc(O)c(O)c1)N/N=C/c1ccc(O)c(O)c1	0.27µM	–	0.28µM	0.71µM	–	-73	0.29µM	0.42	·	0.34	0.27µM	19µM	0.12µM
O=C(CCN1C(=O)/C(=C/c2ccco2)SC1=S)Nc1ccc(C(=O)O)c(O)c1	45µM	4µM	?	20µM	4.5µM	-63	·	30	17	?	17µM	–	22µM
O=C1NC2c3c(Cl)sc(Cl)c3C(=O)C2O1 (stereo unspecified)	2.4µM	25µM	·	?	3.2µM	?	·	4.2	2.7	6	15µM	–	1.4µM
O=C(O)c1ccccc1NS(=O)(=O)c1ccc(N/N=C/c2cccc(O)c2O)c([N+](=O)[O-])c1	20µM	10µM	·	28µM	3.2µM	?	12µM	34	·	30	19µM	27µM	6.1µM
O=C(Nc1ccc(Nc2ccccc2)cc1)c1ccccc1F	–	–	–	–	–	–	·	·	·	·	·	·	·
O=C(COC(=O)c1cc2c(s1)CCCC2)Nc1ccc(Cl)cn1	–	–	–	–	–	–	·	·	·	·	·	·	·
O=C(NN1C(=O)/C(=C/C=C/c2ccco2)SC1=S)c1ccccc1O	10µM	1.3µM	1.1µM	4µM	1.1µM	-78	9.2µM	2.7	·	3.4	3µM	?	8.6µM
C=C1C=C(C(F)F)n2ncc(C(=O)NCCc3ccc(Cl)cc3)c2N1	·	–	·	–	·	·	·	·	·	·	·	·	·
CC(C)N1CCC(C)(C(=O)Nc2cccc3c2CCCC3)C1 (stereo unspecified)	–	·	·	·	·	–	·	·	·	·	·	·	·
CC(C)(Cc1c[nH]c2ccccc12)NCC(O)COc1ccccc1C#N (stereo unspecified)	·	·	·	–	·	·	·	·	·	·	·	·	·
COc1cccc(Nc2nc(C(N)c3ccccc3)cs2)n1 (stereo unspecified)	–	·	·	·	·	–	·	·	·	·	·	·	·
CC1(C)CCCN(C(=O)c2coc(=O)c(Br)c2)C1	17.8µM	10µM	0.447µM	14.1µM	0.891µM	-81.5	0.819µM	·	·	·	1.92µM	?	0.482µM
O=c1cc2oc3cc(O)c(O)cc3c(-c3ccccc3[N+](=O)[O-])c-2cc1O	0.75µM	?	0.32µM	0.79µM	0.79µM	-61	0.29µM	0.75	·	2.1	0.38µM	?	0.22µM
CCc1cc2cc(C(=O)Nc3ccccc3F)sc2s1	–	–	–	–	–	·	·	·	·	·	·	·	·
